Assay results taken from PubChem BioAssay (Tox21).
Records with an inconclusive call do not appear. Active and inactive are the calls of the source. Unless noted, calls come from the whole dose curve.

How the values were obtained:
[1] = Nuclear factor erythroid 2-related factor 2/antioxidant responsive element (Nrf2/ARE) small molecule agonists: qHTS cell viability counter screen in human keratinocytes (AID 1919968; active = well fitted curve in the direction sought with a large enough effect in the repeat runs; an effect the other way counts as inactive or inconclusive; note: nearly all actives have a fitted effect of over 55% in size)
Outline: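 HaCaT ARE reporter line, 1,500 cells/well; 5 h settle, 37 C/5% CO2; cpd in DMSO pinned; 23 h exposure; CellTiter-Fluor, 1 h; fluorescence.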

[2] = Nuclear factor erythroid 2-related factor 2/antioxidant responsive element (Nrf2/ARE) small molecule agonists: luciferase reporter gene qHTS assay in human keratinocytes (AID 1919969); note: nearly all actives have a fitted effect of over 35% in size
[3] = target: Gonadotropin-releasing hormone receptor (Homo sapiens) (UniProt P30968); experiment: Human gonadotropin-releasing hormone receptor (GnRHR) small molecule agonists, calcium flux assay in GnRHR-HEK293 cells (AID 1920063); note: nearly all actives have a fitted effect of over 35% in size
Outline: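 GnRHR-HEK293, 1500 cells/well, 18 h 37 C/5% CO2; Ca dye 1 h 37 C; cpd pinned (DMSO), agonist mode; kinetic FL 480/540, 3 min, 1 s reads; 15 conc, n=3.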

[4] = target: KiSS-1 receptor (Homo sapiens) (UniProt Q969F8); experiment: Human kisspeptin (KISS1R) small molecule agonists, calcium flux assay in KISS1R-HEK293 cells (AID 1920064; active = well fitted curve in the direction sought with a large enough effect in the repeat runs; an effect the other way counts as inactive or inconclusive)
Outline: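 Stable human KISS1R HEK293 line; 18 h plating, 37 C/5% CO2; calcium dye 1 h 37 C; compound pin transfer; kinetic fluorescence Ex/Em 480/540, 3 min.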

[5] = G protein-coupled receptor (GPCR) small molecule agonists, calcium flux assay: HEK293 wild type cell line counter screen (AID 1920065)
Outline: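 Kinetic fluorescence at Ex/Em 480/540, recorded every second over 3 min, served as the read-out after compound addition. Each compound was tested at 15 concentrations in triplicate on cells pre-loaded with calcium dye for 1 h.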

[6] = p53 small molecule agonists, cell-based qHTS assay with human liver microsomes (AID 1963577);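 note: p53 response element beta-lactamase reporter cells with liver microsomes plus NADPH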
Outline: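 HLM-supplemented p53RE-bla reporter assay: 16 h compound exposure at 37 C, microsomes and NADPH each 0.5 mg/mL final, read by fluorescence intensity.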

[7] = p53 small molecule agonists, cell-based qHTS assay with rat liver microsomes (AID 1963578)
Outline: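 Quantitative HTS of the Tox21 10K library: p53RE-bla cells, rat liver microsomes plus NADPH at 0.5 mg/mL final each, 16 h at 37 C, beta-lactamase fluorescence detection.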

[8] = p53 small molecule agonists, cell-based qHTS assay with human liver microsomes: qHTS cell viability counter screen (AID 1963579); note: nearly all actives have a fitted effect of over 45% in size
Outline: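 Viability of p53RE-bla cells is measured as CellTiter-Glo luminescence following a 16 h, 37 C incubation with compound, liver microsomes from human donors and NADPH.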

[9] = p53 small molecule agonists, cell-based qHTS assay with rat liver microsomes: qHTS cell viability counter screen (AID 1963580); note: nearly all actives have a fitted effect of over 45% in size
Outline: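 Viability is assessed in parallel with the p53 reporter read: HCT-116 p53RE-bla cells receive compounds plus rat microsomes and NADPH (0.5 mg/mL final apiece), incubate 16 h at 37 C, and then CellTiter-Glo luminescence is recorded.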

[10] = p53 small molecule agonists, cell-based qHTS assay: qHTS cell viability counter screen (AID 1963581); note: nearly all actives have a fitted effect of over 45% in size
Outline: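 HCT-116 p53RE-bla cells, 4,000/well, plated 5 h before compound pin transfer; 16 h at 37 C; bla substrate 2 h RT; then CellTiter-Glo, 30 min RT, luminescence.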

[11] = p53 small molecule agonists, cell-based qHTS assay (AID 1963582; active = well fitted activation curve with a large enough effect in the signal ratio in the repeat runs, not every such curve was filed as active; the % refers to the signal ratio)
Outline: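 Reporter line: p53RE-bla. Pre-incubation 5 h, 37 C, 5% CO2; compound (DMSO, pin tool) 16 h, 37 C; B/G FRET substrate 2 h RT; fluorescence intensity read.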

[12] = target: 5-hydroxytryptamine receptor 2A (Homo sapiens) (UniProt P28223); experiment: 5-hydroxytryptamine receptor 2A (HTR2A) small molecule antagonists, cell-based qHTS assay (AID 1963586); note: nearly all actives have a fitted effect of over 45% in size; note: potency is the fitted concentration of half-maximal effect
Outline: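 Antagonist-mode intracellular calcium assay: DOI (4 nM) added after 5 min compound pre-incubation at room temperature to dye-loaded HTR2A-CHO cells. Fluorescence followed for 3 min, sampled every second.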

[13] = target: 5-hydroxytryptamine receptor 2A (Homo sapiens) (UniProt P28223); experiment: 5-hydroxytryptamine receptor 2A (HTR2A) small molecule agonists, cell-based qHTS assay (AID 1963587); note: nearly all actives have a fitted effect of over 30% in size
Outline: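 CHO cells stably expressing human HTR2A, plated 18 h, loaded with calcium dye 1 h at 37 C. Agonist mode: compounds added and intracellular calcium fluorescence recorded kinetically for 2 min at 1 sec intervals.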

[14] = target: Muscarinic acetylcholine receptor M1 (Homo sapiens) (UniProt P11229); experiment: Cholinergic receptor muscarinic 1 (CHRM1) small molecule agonists, cell-based qHTS assay (AID 1963589); note: nearly all actives have a fitted effect of over 35% in size
Outline: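 Human M1 in stable CHO line; 18 h plating, 1 h dye load 37 C; cpd added (agonist mode); Ca2+ fluorescence kinetic read, 1 s intervals; 15 conc, 3 runs.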

[15] = cAMP Responsive Elements (CRE) small molecule agonists, cell-based qHTS assay (AID 1963590)
Outline: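 HEK 293T CRE-bla, 2,000 cells/well, 18 h preincubation 37 C/5% CO2; cpds (DMSO) pinned, 3 h; LiveBLAzer B/G FRET substrate, 2 h RT.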

[16] = cAMP Responsive Elements (CRE) small molecule antagonists, cell-based qHTS assay (AID 1963591; active = well fitted inhibition curve with a large enough effect in the signal ratio in the repeat runs, not every such curve was filed as active; the % refers to the signal ratio)
Outline: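 Beta-lactamase reporter read by FRET substrate (LiveBLAzer B/G) after 2 h at room temperature. CRE-bla HEK293T cells had received compound plus 0.25 uM (final) NKH477 for 3 h at 37 °C.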

[17] = target: Beta-2 adrenergic receptor (Homo sapiens) (UniProt P07550); experiment: Adrenergic beta2 receptor (ADRB2) small molecule antagonists, cell-based qHTS assay (AID 1963592); note: series mostly up to about 92 µM; nearly all actives have a fitted effect of over 50% in size
Outline: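 Cells (CHO, stable ADRB2 overexpression) incubated 18-20hr at 37C; compounds added from DMSO; agonist mix (1nM isoproterenol, 100uM IBMX, 25uM Ro-20-1724) added; 0.5hr RT; d2-cAMP and anti-cAMP-cryptate added; 1hr RT; 665/615 nm read.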

[18] = target: D(2) dopamine receptor (Homo sapiens) (UniProt P14416); experiment: Dopamine D2 receptor (DRD2) small molecule antagonists, cell-based qHTS assay (AID 1963595; active = well fitted inhibition curve with a large enough effect in the signal ratio in the repeat runs, with a control signal flat; the % refers to the signal ratio)
Outline: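 HTRF cAMP read-out at 665 and 620 nm emission (340 nm excitation). Antagonist mode: compounds were tested against 12 nM quinpirole in DRD2-HEK293 cells, with 200 nM NKH477 raising cAMP and 0.1 mM Ro20-1724 blocking its breakdown.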

[19] = target: D(2) dopamine receptor (Homo sapiens) (UniProt P14416); experiment: Dopamine D2 receptor (DRD2) small molecule agonists, cell-based qHTS assay (AID 1963594); note: nearly all actives have a fitted effect of over 35% in size
Outline: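 HEK293 cells stably expressing human DRD2, pre-treated with PDE inhibitor Ro20-1724 (0.1 mM final) and compound 10 min at room temperature, then stimulated with NKH477 (200nM […]) for 30 min. cAMP read by HTRF (665/620 nm).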

[20] = target: Muscarinic acetylcholine receptor M1 (Homo sapiens) (UniProt P11229); experiment: Cholinergic receptor muscarinic 1 (CHRM1) small molecule antagonists, cell-based qHTS assay (AID 1963588); note: nearly all actives have a fitted effect of over 40% in size
Outline: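 CHRM1-CHO calcium-flux assay, antagonist mode. Cells were seeded 18 h, dye-loaded 1 h at 37 C and given compound for 5 min at RT, then acetylcholine was added at 50nM. FDSS fluorescence was read 3 min; 15 concentrations, three runs.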

Measured: Potency

Beta-2 adrenergic receptor (Homo sapiens), sequence (P07550 whole entry, looked up): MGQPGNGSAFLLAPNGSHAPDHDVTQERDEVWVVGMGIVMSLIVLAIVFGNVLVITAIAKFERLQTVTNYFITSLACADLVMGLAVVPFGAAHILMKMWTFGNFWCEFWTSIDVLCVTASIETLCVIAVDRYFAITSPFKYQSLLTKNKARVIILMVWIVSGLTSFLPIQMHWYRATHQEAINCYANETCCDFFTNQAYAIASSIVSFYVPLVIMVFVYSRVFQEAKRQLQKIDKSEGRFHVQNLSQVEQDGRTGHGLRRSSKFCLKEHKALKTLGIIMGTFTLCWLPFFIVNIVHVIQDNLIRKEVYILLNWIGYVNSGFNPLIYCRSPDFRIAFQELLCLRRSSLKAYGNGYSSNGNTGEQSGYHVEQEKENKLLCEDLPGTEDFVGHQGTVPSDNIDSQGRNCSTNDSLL
5-hydroxytryptamine receptor 2A (Homo sapiens), sequence (P28223 whole entry, looked up): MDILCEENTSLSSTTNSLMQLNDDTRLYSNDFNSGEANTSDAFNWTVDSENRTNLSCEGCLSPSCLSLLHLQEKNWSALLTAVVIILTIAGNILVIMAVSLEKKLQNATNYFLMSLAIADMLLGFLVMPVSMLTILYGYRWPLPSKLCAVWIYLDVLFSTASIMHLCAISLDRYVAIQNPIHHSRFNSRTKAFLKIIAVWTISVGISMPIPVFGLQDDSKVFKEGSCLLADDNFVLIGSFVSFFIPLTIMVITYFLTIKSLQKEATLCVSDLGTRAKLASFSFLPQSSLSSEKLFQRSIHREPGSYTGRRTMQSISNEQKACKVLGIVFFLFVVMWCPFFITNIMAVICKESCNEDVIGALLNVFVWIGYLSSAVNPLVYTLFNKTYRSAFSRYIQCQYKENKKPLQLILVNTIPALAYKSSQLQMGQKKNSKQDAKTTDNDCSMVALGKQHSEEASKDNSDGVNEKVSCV
D(2) dopamine receptor (Homo sapiens), sequence (P14416 whole entry, looked up): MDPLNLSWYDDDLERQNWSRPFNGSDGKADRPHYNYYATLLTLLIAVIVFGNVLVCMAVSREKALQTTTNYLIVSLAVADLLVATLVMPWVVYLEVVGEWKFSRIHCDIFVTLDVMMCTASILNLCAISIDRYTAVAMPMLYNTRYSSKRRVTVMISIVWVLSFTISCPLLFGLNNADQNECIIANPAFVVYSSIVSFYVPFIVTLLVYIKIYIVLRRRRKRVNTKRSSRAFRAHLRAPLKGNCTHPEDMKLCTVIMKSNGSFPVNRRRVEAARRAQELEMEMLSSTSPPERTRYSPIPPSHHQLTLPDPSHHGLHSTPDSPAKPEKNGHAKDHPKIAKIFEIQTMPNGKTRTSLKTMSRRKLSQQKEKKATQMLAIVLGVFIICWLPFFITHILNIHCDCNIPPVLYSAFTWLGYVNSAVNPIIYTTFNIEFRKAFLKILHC
KiSS-1 receptor (Homo sapiens), sequence (Q969F8 whole entry, looked up): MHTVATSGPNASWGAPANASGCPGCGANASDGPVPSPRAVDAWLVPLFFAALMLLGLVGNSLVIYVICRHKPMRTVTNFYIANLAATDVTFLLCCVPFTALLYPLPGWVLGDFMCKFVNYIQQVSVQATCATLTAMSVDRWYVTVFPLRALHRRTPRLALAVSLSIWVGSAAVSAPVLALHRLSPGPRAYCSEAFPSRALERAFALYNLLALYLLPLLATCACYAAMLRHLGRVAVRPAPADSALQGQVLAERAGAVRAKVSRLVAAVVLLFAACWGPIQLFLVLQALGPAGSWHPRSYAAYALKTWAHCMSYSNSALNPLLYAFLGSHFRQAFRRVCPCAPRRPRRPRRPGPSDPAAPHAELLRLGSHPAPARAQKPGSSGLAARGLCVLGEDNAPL
Gonadotropin-releasing hormone receptor (Homo sapiens), sequence (P30968 whole entry, looked up): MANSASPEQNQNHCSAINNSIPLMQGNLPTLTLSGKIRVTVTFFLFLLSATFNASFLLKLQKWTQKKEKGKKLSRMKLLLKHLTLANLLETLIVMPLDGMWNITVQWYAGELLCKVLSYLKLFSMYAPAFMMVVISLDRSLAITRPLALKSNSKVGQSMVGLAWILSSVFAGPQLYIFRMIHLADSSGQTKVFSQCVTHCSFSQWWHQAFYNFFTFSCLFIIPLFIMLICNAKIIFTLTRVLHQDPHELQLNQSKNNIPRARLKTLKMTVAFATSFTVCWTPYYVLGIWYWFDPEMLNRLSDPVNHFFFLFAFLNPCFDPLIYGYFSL
Muscarinic acetylcholine receptor M1 (Homo sapiens), sequence (P11229 whole entry, looked up): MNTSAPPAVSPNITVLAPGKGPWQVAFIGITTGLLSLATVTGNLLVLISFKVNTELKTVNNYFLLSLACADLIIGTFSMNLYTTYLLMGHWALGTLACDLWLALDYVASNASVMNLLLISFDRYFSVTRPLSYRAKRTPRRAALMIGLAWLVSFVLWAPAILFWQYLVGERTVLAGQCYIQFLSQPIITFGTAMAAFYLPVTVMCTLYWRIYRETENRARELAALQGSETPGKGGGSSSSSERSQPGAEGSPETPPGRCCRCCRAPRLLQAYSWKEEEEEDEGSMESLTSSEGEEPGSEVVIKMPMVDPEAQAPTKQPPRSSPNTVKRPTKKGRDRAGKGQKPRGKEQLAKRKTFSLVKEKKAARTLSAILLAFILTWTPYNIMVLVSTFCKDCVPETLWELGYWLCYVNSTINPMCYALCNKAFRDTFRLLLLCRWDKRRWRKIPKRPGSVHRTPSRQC

CC(COCCO)OCCO (centres undefined)
not listed: [19] | [20]
inactive: all other assays above

CC(C)CCCCCOC(=O)CS
active: [12] 1880 nM
not listed: [18] | [20]
inactive: all other assays above

CC(=O)c1ccccc1N
not listed: [14] | [15] | [18]
inactive: all other assays above

CCCC(O)C(O)CO (centres undefined)
not listed: [20]
inactive: all other assays above

Nc1nccs1
not listed: [14] | [16]
inactive: all other assays above

CC(C)CCCCCCCCCCCCCCC(=O)O
not listed: [20]
inactive: all other assays above

O=[N+]([O-])c1ccc(Oc2ccc([N+](=O)[O-])cc2)cc1
not listed: [13]
inactive: all other assays above

O=C(O)c1ccc(CO)o1
not listed: [20]
inactive: all other assays above

C1CCC2OC2C1 (centres undefined)
not listed: [14] | [15] | [16] | [19]
inactive: all other assays above

CC1(C)[C@H]2CC[C@]1(C)[C@H](O)C2
not listed: [14] | [16]
inactive: all other assays above

O=C1Nc2ccccc2C1=O
not listed: [20]
inactive: all other assays above

CCC1COC(=O)O1 (centres undefined)
not listed: [20]
inactive: all other assays above

O=C1OC(=O)c2ccccc21
not listed: [14] | [15] | [17]
inactive: all other assays above

CCN(CC)S(=O)(=O)c1ccc(C(=O)O)cc1
not listed: [13] | [18] | [19]
inactive: all other assays above

CC(C)(CO)[C@@H](O)C(=O)NCCC(=O)O
not listed: [18] | [20]
inactive: all other assays above

CO/N=C(/C(=O)N[C@@H]1C(=O)N2C(C(=O)O)=C(COC(N)=O)CS[C@H]12)c1ccco1
not listed: [14] | [20]
inactive: all other assays above
